Results on 93 compounds are retold here after PubChem BioAssay AID743279 (National Center for Advancing Translational Sciences (NCATS), 2014).

The campaign covered roughly 360,000 compounds. About 17,000 (4.7%) were called active. Roughly 5% stayed inconclusive and do not appear here. Rule as the data show it: active = activity change below about -50%; inconclusive = mostly about -30% to -49%; inactive = weaker than that. The entries come from a sample that favours actives as a whole.
% is scaled to controls: 0 for no effect and ±100 for the full control effect.

The assay is described as follows: qHTS for Inhibitors of Inflammasome Signaling: IL-1-beta AlphaLISA Primary Screen. Particulars: THP-1 LPS/ATP IL-1B secretion, 16 h; at 57.5 µM, hits give low values. The method in brief: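 Secreted IL-1B measured by AlphaLISA bead assay after 16 h compound exposure of THP-1 cells; compounds (final up to 57.5 uM) added 1 h before LPS (250 ng/mL) and ATP (1.25 mM) stimulation; lower signal means less secretion.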
(In qHTS, concentration-response curves come from the screen itself.)
As to `O=C(CCC1CCCN(C(=O)Cc2ccc(F)cc2)C1)N1CCN(c2ccccn2)CC1` (stereo not drawn), the activity change was -15.7% (inactive).

With `OC(c1ccc(Cl)c(F)c1)c1ncc(-c2ccccc2Cl)[nH]1` (stereo not drawn), the activity change is 1.76% (inactive).

In the case of `Nc1cccc2c1C(=O)N(Cc1nnc(-c3ccccc3Br)o1)C2=O`, the activity change was -5.13% (inactive).

Consider `CCCCCNC(=O)C(c1ccc(OC)cc1)n1c(=O)c(-c2ccccc2)nc2ccccc21` (stereo not drawn), for which the activity change is -10.4% (inactive).

In the case of `CS(=O)(=O)Nc1cccc(-c2cn3ccccc3n2)c1`, the activity change is -14% (inactive).

Regarding `CCN(CC)C(=O)N(CC)Cc1ccccc1`, the activity change was 3.47% (inactive).

In the case of `Cc1c(C(=O)NCc2ccc(C#N)cc2)sc(=O)n1Cc1ccc(C(=O)N(C)C)cc1`, the activity change is -7.66% (inactive).

For the compound `O=C1CCCN1CCCNC(=S)Nc1ccc(F)c(Cl)c1`, the activity change is 4.41% (inactive).

As for `COc1ccc(CCNC(=O)c2ccc(NC(=O)CC3SC(N4CCCCC4)=NC3=O)cc2)cc1OC` (stereo not drawn), the activity change was -53.6% (active).

`CCN(CC)CC1(O)CCN(C(=O)c2ccc(Cl)c(Cl)c2)CC1`: the activity change was 12.6% (inactive).

For `O=C(Nc1ccc(N2CCCC2=O)cc1)c1cncc(Br)c1`, the activity change was 1.56% (inactive).

Turning to `CCC1C=C(c2ccccc2)C=CN=C1N(CC)CC` (stereo not drawn), the activity change was -9.78% (inactive).

With `COc1cc(CN2CCCN(C)CC2)c([N+](=O)[O-])cc1OC`, the activity change is 26.5% (inactive).

`O=C(CSc1nc(Nc2ccccc2)nc(N2CCOCC2)n1)Nc1cc(Cl)ccc1O`: the activity change was -58.1% (active).

`CCN(CC)CCCC(C)n1c2nc(=O)[nH]c(=O)c-2nc2cc(Cl)ccc21` (stereo not drawn): the activity change was -77.2% (active).

Take `COc1cccc(CNc2nc(NCc3ccccc3OC)nc3ccsc23)c1`: the activity change is -75.5% (active).

With `CC(=O)OCC(COC(C)=O)OC(C)=O`, the activity change is 12.6% (inactive).

For the compound `Cc1nc2ccc(N)nc2nc1C`, the activity change was 10.3% (inactive).

Regarding `COC(=O)N(NC(=O)C(O)(C(C)C)C(C)C)c1ccccc1`, the activity change was 12.9% (inactive).

With `COCCNC(=O)CSc1nc(N)c(NC(=O)c2ccco2)c(=O)[nH]1`, the activity change is 0.73% (inactive).

Regarding `COc1ccc(CCn2c(=N)c(C(=O)NCC3CCCO3)cc3c(=O)n4cccc(C)c4nc32)cc1OC` (stereo not drawn), the activity change was -11.6% (inactive).

Regarding `O=c1ccnc(Nc2ccc(Cl)cc2)[nH]1`, the activity change was 0% (inactive).

As to `COc1cc(CN2CCC(n3nccc3NC(=O)CCCc3ccccc3)CC2)ccc1O`, the activity change was 0% (inactive).

As to `Cc1ccc(NC(=O)c2cnc(SCC(=O)NCC3CCCO3)n(C)c2=O)cc1` (stereo not drawn), the activity change was -103% (active).

For `N#Cc1nc(COc2ccc(-c3ccccc3)cc2)oc1NCc1cccnc1`, the activity change was -79.6% (active).

Turning to `CCN(CC)CCCN1C(=O)C(=O)/C(=C(/O)c2c(C)nc3ccccn23)C1c1ccc(C)o1` (stereo not drawn), the activity change is -3.42% (inactive).

Turning to `CCc1nc2c(OCCOc3ccccc3)cccn2c1N(C)C(=O)c1ccccc1F`, the activity change is -0.777% (inactive).

With `CCc1cccc(CC)c1N1C(=O)CC(Sc2ccccc2N)C1=O` (stereo not drawn), the activity change was 17.8% (inactive).

For `CCC(O)C1CCN(Cc2cn(-c3ccc(OC)cc3)nc2-c2cccc(F)c2)CC1` (stereo not drawn), the activity change was -60.7% (active).

As to `COC(=O)COc1ccc2c(c1C)O/C(=C\c1ccco1)C2=O`, the activity change was -8.17% (inactive).

For `COc1ccc(NS(=O)(=O)c2cc(C(=O)Nc3ccccc3C(=O)O)ccc2C)cc1`, the activity change is 11.7% (inactive).

`Cc1ccc2cccc([N+](=O)[O-])c2n1`: the activity change was 15% (inactive).

As for `CCOC(=O)N1CCN(C(=O)CSc2nc(=O)n3cccc(C)c3n2)CC1`, the activity change is -6.68% (inactive).

Consider `O=C(CSC1=NCCS1)Nc1nc(-c2ccccc2)cs1`, for which the activity change is -4.52% (inactive).

As for `COc1cc(C2C(C#N)=C(N)Oc3n[nH]c(-c4ccccn4)c32)cc(OC)c1OC` (stereo not drawn), the activity change is 1.38% (inactive).

Turning to `CC(C)C(NC(=O)c1c(F)cccc1F)C(=O)NCc1ccncc1` (stereo not drawn), the activity change is 4.1% (inactive).

`COc1cccc(-c2cc3nc4c(c(N5CCC6(CC5)OCCO6)n3n2)CCCC4)c1`: the activity change is -96.1% (active).

On to `Cc1ccc(C(=O)Nc2nc(N)n(-c3ccccc3)n2)cc1`, for which the activity change was -8.07% (inactive).

For `CN(C(=O)CN1CCN(c2cc(-c3ccc(OCc4ccccc4)cc3)ncn2)CC1)c1ccccc1`, the activity change is 8.46% (inactive).

As for `CCCCCn1nnnc1-c1nc2cc3ccccc3cc2[nH]c1=O`, the activity change is 1.49% (inactive).

For `O=C(c1cccs1)n1nc(NCc2ccccc2)nc1NCc1ccccc1`, the activity change is -57.7% (active).

For the compound `O=C(Nc1cc(S(=O)(=O)N2CCCCC2)ccc1Cl)C1COc2ccccc2O1` (stereo not drawn), the activity change is -6.17% (inactive).

On to `CC(C)n1cnc2c(Nc3cccc(Cl)c3)nc(N(CCO)CCCO)nc21`, for which the activity change was -97.4% (active).

On to `CC(C)CC1C(=O)N(Cc2cn(CC3CCCCC3)nn2)CCS(=O)(=O)N1Cc1ccc(-c2ccc(Cl)cc2)cc1` (stereo not drawn), for which the activity change was -2.11% (inactive).

In the case of `COc1ccc(C(=O)NC2CCCc3c2cnn3-c2cccc(C)c2C)c(OC)n1` (stereo not drawn), the activity change is -78.6% (active).

As to `CCOC(=O)C1CCCN(C(=O)c2ccc(C)c(S(=O)(=O)N3CCCCC3)c2)C1` (stereo not drawn), the activity change was 4.44% (inactive).

Take `CCC(=O)Nc1ccc(Nc2nc(Cl)nc(Nc3ccc(NC(=O)CC)cc3)n2)cc1`: the activity change is -8.11% (inactive).

On to `Cc1ccc(S(=O)(=O)N(CCc2ccccc2)c2ccc3c(c2)C2CC3CCN2C(=O)OCc2ccccc2)cc1` (stereo not drawn), for which the activity change was -16.8% (inactive).

As to `CC(=O)NC(CC(=O)Nc1nc(-c2ccccc2)c(C(C)=O)s1)c1ccccc1` (stereo not drawn), the activity change is -10.6% (inactive).

For the compound `COc1ccc(C(=O)NCC[N+](C)(C)C)cc1`, the activity change is 22.2% (inactive).

Take `CNC[C@H]1OCc2cnnn2CCCC(=O)N([C@H](C)CO)C[C@@H]1C`: the activity change was -6.3% (inactive).

Turning to `Cc1cccc(OCC(O)CN2CCN(CCN3C(=O)c4cccc5cccc(c45)C3=O)CC2)c1C` (stereo not drawn), the activity change was -52.3% (active).

For `c1ccc(Cn2nnc3c(NCC4CC4)ncnc32)cc1`, the activity change is -6.22% (inactive).

In the case of `Cc1cc(NC(=O)/C=C/C(=O)N(CC(=O)NC2CCCC2)c2ccc(F)cc2)no1`, the activity change was -87.8% (active).

For `Cc1nn(-c2ncccn2)c2c1C(=O)CC(C)(C)C2Br` (stereo not drawn), the activity change is -64.8% (active).

In the case of `COc1ccc([C@H]2N[C@]3(CCCN(CC4CCCCC4)C3=O)[C@H]3C(=O)N(C)C(=O)[C@@H]23)cc1`, the activity change was -15% (inactive).

Consider `COc1ccc(CCNC(=O)c2c(C)nn(-c3ccccc3)c2Cl)cc1`, for which the activity change is -6.31% (inactive).

On to `C=CCSc1nnc(NC(=O)c2ccc(NC(C)=O)cc2)s1`, for which the activity change is 1.35% (inactive).

With `CNc1nc(Nc2ccc(C)c(Cl)c2)nc(N)c1[N+](=O)[O-]`, the activity change was -21.8% (inactive).

In the case of `CCCc1nc2ccccc2n1C(C)C(=O)NC(C)(C)C` (stereo not drawn), the activity change was 29% (inactive).

Regarding `CCCCCc1c(-c2cccc(Br)c2)ncn1CCc1ccccc1OC`, the activity change is -27.9% (inactive).

As to `NC(=O)COC(=O)/C=C/c1ccc2ccccc2n1`, the activity change is -101% (active).

In the case of `O=C(/C=C/[C@H]1O[C@@H](n2cnc3c(NC(=O)c4ccccc4)ncnc32)[C@H](O)[C@@H]1O)NCc1ccccc1`, the activity change was 1.22% (inactive).

In the case of `COc1ccc(C(=O)NCC2CCCO2)cc1S(=O)(=O)NCc1ccc(Cl)cc1` (stereo not drawn), the activity change is -8.62% (inactive).

Take `COc1ccc(CCNC(=O)C(Sc2ccccn2)c2ccccc2)cc1OC` (stereo not drawn): the activity change is -6.65% (inactive).

On to `O=C1C2C3C=CC(C3)C2C(=O)N1c1ccc(-c2nc3ccccc3c(=O)o2)cc1` (stereo not drawn), for which the activity change is -10.4% (inactive).

Regarding `O=C(Cc1ccc(S(=O)(=O)N2CCOCC2)s1)Nc1ccc(Br)c(C(F)(F)F)c1`, the activity change is -61% (active).

On to `N#Cc1cccc(NC(=O)COC(=O)c2ccccc2C(=O)c2ccc(Cl)c([N+](=O)[O-])c2)c1`, for which the activity change was -112% (active).

In the case of `CCCCn1c(N)c(N(CCOC)C(=O)c2cccc(OCc3ccccc3)c2)c(=O)[nH]c1=O`, the activity change is -4.76% (inactive).

Consider `Cc1ccccc1N1CCN(C(=O)c2cccnc2)CC1`, for which the activity change was -6.96% (inactive).

Consider `CC(Sc1nncn1C)C(=O)NCCC1=CCCCC1` (stereo not drawn), for which the activity change was 1.27% (inactive).

As to `COc1ccc(OCCCCN2CCC(C)CC2)cc1`, the activity change was -29.3% (inactive).

For the compound `CCCCn1c(SCC(=O)NCC2CCCO2)nc2ccc(N3CCOCC3)cc2c1=O` (stereo not drawn), the activity change was -7.71% (inactive).

For the compound `Cc1csc(NC(=O)C2=COCCO2)n1`, the activity change was -3.32% (inactive).

On to `CCC(=O)N(Cc1cc2ccccc2[nH]c1=O)c1ccc(OC)cc1`, for which the activity change was -28.7% (inactive).

As to `CCN1CCC(O)(/C=C/c2ccc(C)cc2)C(C(=O)/C=C/c2ccc(C)cc2)C1` (stereo not drawn), the activity change is -1.25% (inactive).

For the compound `CCOC(=O)c1cc(-c2sc(NC(=O)c3ccccc3)nc2C)n(Cc2ccccc2)n1`, the activity change was -3.85% (inactive).

For the compound `CN(CC(=O)NCc1ccncc1)S(=O)(=O)c1ccc(Br)cc1`, the activity change is 11.2% (inactive).

Consider `O=C(C1=C[C@H](c2coc3ccccc3c2=O)C[C@H](OCc2ccc(CO)cc2)O1)N1CCOCC1`, for which the activity change was -3.08% (inactive).

As for `COc1ccccc1OCC(O)CN1CCOCC1` (stereo not drawn), the activity change is 5.64% (inactive).

Consider `O=C(Nc1ccc(F)c([N+](=O)[O-])c1)C1CC(=O)N(Cc2ccccc2)C1` (stereo not drawn), for which the activity change was -91% (active).

On to `O=C(Nc1cccc(NC(=O)N2CCN(c3ccccc3)CC2)c1)N1CCN(c2ccccc2)CC1`, for which the activity change was -55.8% (active).

`COc1ccc(S(=O)(=O)NC(=O)C2(C)CCN2C(=O)COc2ccc(Cl)cc2)cc1` (stereo not drawn): the activity change is 21% (inactive).

On to `CCN(CC)CCn1c2c(c(SCC(=O)Nc3nc4ccccc4s3)nc1=O)CCCC2`, for which the activity change was -96.2% (active).

`O=C(COC(=O)Cc1ccccc1F)NCCc1ccccc1`: the activity change is 6.36% (inactive).

Turning to `Cc1ccc(OCCC(=O)OCC(=O)N2c3ccccc3NC(=O)C2(C)C)cc1`, the activity change was 11% (inactive).

Take `COc1cccc(CN(C)C(=O)CC[C@H]2O[C@@H](n3cnc4c(NC(=O)c5ccccc5)ncnc43)[C@H](O)[C@@H]2O)c1`: the activity change was -16.9% (inactive).

With `COc1ccccc1N1N=C(c2cccs2)CC1c1ccccc1` (stereo not drawn), the activity change is 24% (inactive).

Consider `Clc1cc(NC2CCCCC2)ncn1`, for which the activity change is 35.9% (inactive).

`O=C(Nc1ccc2c(c1)OCCO2)C1c2ccccc2OCC(=O)N1Cc1ccccn1` (stereo not drawn): the activity change is 18.3% (inactive).

As for `Cc1cccc(C(=O)N2CCc3c([nH]c4ccccc34)C2CC(C)C)n1` (stereo not drawn), the activity change was 7.12% (inactive).

As for `Clc1ccc(-n2nnnc2CN2CCCCC2)cc1Cl`, the activity change is 9.91% (inactive).

Regarding `O=C1C=CC(=O)N1c1ccc(N2CCCCC2)cc1`, the activity change is -102% (active).
